Data: the supplement of paper PMC12645437, “Orthogonal IMiD-Degron Pairs Induce Selective Protein Degradation in Cells” (ACS Chemical Biology, 2025)
Over roughly 8,300 sequences, “log2 fold change of degron read counts, EGFP-low vs EGFP+ sorted cells (limma voom), compound-induced degradation” has its median near -1.1; the highest 2% begin near 3.2. The sample holds the highest values, similar sequences and a random draw of the others, so the mix is not that of the screen.

T1: CRBN, Q96SW2
T1 chain: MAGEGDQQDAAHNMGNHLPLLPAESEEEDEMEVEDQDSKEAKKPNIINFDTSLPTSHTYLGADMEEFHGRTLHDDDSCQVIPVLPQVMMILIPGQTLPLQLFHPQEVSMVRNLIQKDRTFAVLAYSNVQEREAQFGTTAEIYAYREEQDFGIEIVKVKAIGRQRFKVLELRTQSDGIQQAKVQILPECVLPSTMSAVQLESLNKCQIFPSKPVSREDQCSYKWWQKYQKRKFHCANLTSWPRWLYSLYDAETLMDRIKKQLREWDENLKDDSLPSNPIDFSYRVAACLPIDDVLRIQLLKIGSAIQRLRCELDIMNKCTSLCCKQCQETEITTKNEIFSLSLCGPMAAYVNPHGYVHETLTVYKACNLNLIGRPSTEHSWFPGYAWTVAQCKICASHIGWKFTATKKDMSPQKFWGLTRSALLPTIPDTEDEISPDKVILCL


Biological target: T1, CRBN, Q96SW2
Assay: log2 fold change of degron read counts, EGFP-low vs EGFP+ sorted cells (limma voom), compound-induced degradation; higher = more compound-induced degradation of the degron-EGFP fusion; degrons are variants of IKZF1/3 zinc finger 2; compound dose not given here
Settings: Jurkat, 18 h
[1] = compound: compound 19 (5-tert-butyl-thalidomide)
[2] = compound: compound 22 (5-morpholino-thalidomide)
[3] = compound: compound 33 (diphenyl IMiD analogue)
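Note: pooled lentiviral library of zinc finger degron-EGFP fusions in mCherry-positive Jurkat cells, FACS-sorted after compound exposure, with degron abundance counted by next-generation sequencing.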

Row | Sequence | log2 fold change of degron read counts [1] | log2 fold change of degron read counts [2] | log2 fold change of degron read counts [3] | log2 fold change of degron read counts (compound: thalidomide)
1 | FICNQCGHNFTQKGNLLRHIKL [46F_47I_49N_50Q_52G_53H_54N_55F_67L_, Q9UKT9] | -2.7 | -3.24 | -2.97 | -2.3
2 | FICNQCGHQFTQKGNLLRHIKL [46F_47I_49N_50Q_52G_53H_54Q_55F_67L_, Q9UKT9] | -3.84 | -3.33 | -2.9 | -3.11
3 | FNCEICGAFFTQKGNLLRHIKL [46F_47N_49E_50I_52G_53A_54F_55F_67L_, Q9UKT9] | 0.798 | -1.38 | -0.734 | -1.26
4 | FACNICGAGFTQKGNLLRHIKL [46F_47A_49N_50I_52G_53A_54G_55F_67L_, Q9UKT9] | 1.91 | 0.962 | -0.444 | -0.984
5 | FWCEICGRHFTQKGNLLRHIKL [46F_47W_49E_50I_52G_53R_54H_55F_67L_, Q9UKT9] | 0.466 | 0.665 | 0.0348 | -0.898
6 | FNCPICGRMFTQKGNLLRHIKL [46F_47N_49P_50I_52G_53R_54M_55F_67L_, Q9UKT9] | -0.587 | -0.626 | -0.159 | -0.181
7 | FGCNQCGHNFTQKGNLLRHIKL [46F_47G_49N_50Q_52G_53H_54N_55F_67L_, Q9UKT9] | -2.02 | -2.05 | -2.04 | -1.85
8 | LLCPICGFHCTQKGNLLRHIKL [46L_47L_49P_50I_52G_53F_54H_55C_67L_, Q9UKT9] | -0.42 | 0.0892 | 1.25 | 1.51
